PubChem BioAssay (NCATS)
“And” between values parts separate entries of the source, which are not always exact repeats. Equal values may be shown once. Results filed as inconclusive are left out. A call without a number means that no potency is given here. A structure can be active in one record and inactive in another. The source made the active and inactive calls. Calls come from the whole dose curve; as a rule, active = well fitted curve in the direction sought with a large enough effect; inconclusive = small, poorly fitted or top-dose-only effect, or another doubt; inactive = no such curve, though single readings can be large; an effect the other way counts as inactive or inconclusive.

Key:
[1] = molecular target: Cytochrome P450 3A7 (Homo sapiens) (UniProt P24462); assay: Cytochrome P450 family 3 subfamily A member 7 (CYP3A7) small molecule antagonists: luciferase biochemical qHTS assay (AID 1963596); note: nearly all actives have a fitted effect of over 40% in size
Summary of the method: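 Recombinant CYP3A7 P450-Glo luminescent assay: enzyme-proluciferin substrate mix preincubated with compound 10 min at room temperature, reaction started with NADPH regeneration system for 1 h. Luciferin detected by luminescence; ketoconazole as positive control.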

[2] = Viability qHTS for spleen associated tyrosine kinase inhibitor (SYKi) naive MV4-11 cells (AID 1963823); note: nearly all actives have a fitted effect of over 40% in size; note: potency is the fitted concentration of half-maximal effect
Summary of the method: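 CellTiter-Glo luminescence, 10 min room-temperature incubation, gave viability. Cells: naive MV4-11 (500/well), treated 72 hr at 37 C, 5% CO2.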

[3] = Viability qHTS for spleen associated tyrosine kinase inhibitor (SYKi) drug resistant MV4-11 cells (AID 1963824); note: nearly all actives have a fitted effect of over 35% in size; note: potency is the fitted concentration of half-maximal effect
Summary of the method: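 SYK inhibitor-resistant MV4-11 AML cells, 500 per well, added to predispensed compounds and incubated 72 hr at 37 C, 5% CO2. Viability measured by CellTiter-Glo luminescence after 10 min at room temperature.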

[4] = Quantitative highthroughput screen to assess conditional lethalithy of NOMO1 cells grown in RPMI1640 with untreated serum (RPMI+s) (AID 1963876); note: nearly all actives have a fitted effect of over 35% in size; note: potency is the fitted concentration of half-maximal effect
Summary of the method: (§1)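 Each medium arm—HPLM with 10% dialyzed FBS, or RPMI1640 with 5 mM glucose and 10% untreated or dialyzed FBS—was screened against an 11-point, 3-fold compound titration for 48 h at 37 °C, with CellTiter-Glo luminescence as endpoint.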

[5] = Quantitative highthroughput screen to assess conditional lethalithy of NOMO1 cells grown in RPMI1640 with dialyzed fetal bovine serum (RPMI+ds) (AID 1963877); note: nearly all actives have a fitted effect of over 30% in size; note: potency is the fitted concentration of half-maximal effect; for Viability: series mostly up to about 46 µM
Summary of the method: as §1

[6] = Quantitative highthroughput screen to assess conditional lethalithy of NOMO1 cells grown in Human Plasma-Like Medium with dialyzed fetal bovine serum (HPLM+ds) (AID 1963878); note: nearly all actives have a fitted effect of over 35% in size; note: potency is the fitted concentration of half-maximal effect
Summary of the method: as §1

[7] = Quantitative highthroughput screen to assess conditional lethalithy of P12 Ichikawa cells grown in Human Plasma-Like Medium with dialyzed fetal bovine serum (HPLM+ds) (AID 1963879); settings: Potency: viability; note: nearly all actives have a fitted effect of over 35% in size; note: potency is the fitted concentration of half-maximal effect; for Viability: series mostly up to about 46 µM
Summary of the method: as §1

[8] = Quantitative highthroughput screen to assess conditional lethalithy of P12 Ichikawa cells grown in RPMI1640 with untreated serum (RPMI+s) (AID 1963881); settings: Potency: viability; note: nearly all actives have a fitted effect of over 35% in size; note: potency is the fitted concentration of half-maximal effect; for Viability: series mostly up to about 46 µM
Summary of the method: as §1

[9] = Quantitative highthroughput screen to assess conditional lethalithy of SEM cells grown in Human Plasma-Like Medium with dialyzed fetal bovine serum (HPLM+ds) (AID 1963882)
Summary of the method: as §1

[10] = Quantitative highthroughput screen to assess conditional lethalithy of SEM cells grown in RPMI1640 with unreated serum (RPMI+s) (AID 1963883); note: nearly all actives have a fitted effect of over 35% in size; note: potency is the fitted concentration of half-maximal effect
Summary of the method: as §1

[11] = Quantitative highthroughput screen to assess conditional lethalithy of SEM cells grown in RPMI1640 with dialyzed fetal bovine serum (RPMI+ds) (AID 1963884); note: nearly all actives have a fitted effect of over 35% in size; note: potency is the fitted concentration of half-maximal effect; for Viability: series mostly up to about 46 µM
Summary of the method: as §1

[12] = Cellular viability qHTS for adrenocortical cancer (ACC) cell line SW-13 (AID 1963989); settings: SW-13 ACC cells viability, CellTiter-Glo, 48 h; activity (max response): stronger effect = lower value; note: nearly all actives have a fitted effect of over 65% in size; note: potency is the fitted concentration of half-maximal effect;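 for activity (max response): cells grown in serum-free medium with ITS supplement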
Summary of the method: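 Luminescent ATP read-out (CellTiter-Glo, 20 min at room temperature) measured metabolically competent SW-13 cells after 48 h compound treatment. Final concentrations spanned up to 46 uM; bortezomib served as positive control.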

[13] = Cellular viability qHTS for adrenocortical cancer (ACC) cell line NCI-H295R (AID 1963990); note: nearly all actives have a fitted effect of over 60% in size; note: potency is the fitted concentration of half-maximal effect
Summary of the method: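 IC50 and maximal efficacy derive from four-parameter logistic modelling of titration curves, with reads scaled between DMSO-only wells (0%) and doxorubicin hydrochloride (100% inhibition). Compounds spanned up to 46 uM over 48 h.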

[14] = Quantitative highthroughput screen to assess conditional lethalithy of P12 Ichikawa cells grown in RPMI1640 with dialyzed fetal bovine serum (RPMI+ds) (AID 1963880); settings: Potency: P12-Ichikawa viability; note: nearly all actives have a fitted effect of over 35% in size; note: potency is the fitted concentration of half-maximal effect
Summary of the method: as §1

Chain of Cytochrome P450 3A7 (Homo sapiens) (P24462 whole entry, looked up): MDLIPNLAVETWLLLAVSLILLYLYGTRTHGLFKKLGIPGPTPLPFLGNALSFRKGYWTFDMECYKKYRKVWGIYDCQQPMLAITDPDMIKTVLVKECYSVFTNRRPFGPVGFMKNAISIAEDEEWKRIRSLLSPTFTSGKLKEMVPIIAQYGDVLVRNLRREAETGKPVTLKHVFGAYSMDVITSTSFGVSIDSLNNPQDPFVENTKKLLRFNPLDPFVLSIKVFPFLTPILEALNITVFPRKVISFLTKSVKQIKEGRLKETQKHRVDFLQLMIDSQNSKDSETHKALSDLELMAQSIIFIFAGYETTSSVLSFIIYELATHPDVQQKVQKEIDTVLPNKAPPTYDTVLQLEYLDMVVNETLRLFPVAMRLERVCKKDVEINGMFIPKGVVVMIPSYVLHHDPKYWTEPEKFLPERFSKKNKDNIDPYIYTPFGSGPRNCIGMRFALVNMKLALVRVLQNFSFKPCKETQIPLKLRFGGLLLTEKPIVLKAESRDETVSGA

SMILES | Potency [1] | Potency [2] | Potency [3] | Potency [4] | Potency [5] | Potency [6] | Potency [7] | Potency [8] | Potency [9] | Potency [10] | Potency [11] | activity (max response) [12] | Potency [13] | Potency [14] | Potency [12]
CCOC(=O)C(C)(C)Oc1ccc(Cl)cc1 | inactive | inactive | inactive | inactive | inactive | inactive | inactive | inactive | inactive | inactive | inactive | 0.705% (inactive) and -17.8% (inactive) | inactive |  | 
CCC1(C)CC(=O)NC1=O (centres undefined) | inactive | inactive | inactive | inactive |  | inactive | inactive | inactive | inactive | inactive | inactive | 14.5% (inactive) and 4.04% (inactive) | inactive | inactive | 
Cn1cnc([N+](=O)[O-])c1Sc1ncnc2nc[nH]c12 | inactive | 5900 nM (active) | 2.15 µM (active) and 2.35 µM (active) | 6.62 µM (active) | 5.26 µM (active) | 2.64 µM (active) |  |  |  |  |  |  | 3.98 µM (active) and 8.2 µM (active) and 5.62 µM (active) | 5.9 µM (active) | 5.01 µM (active) and 9.2 µM (active) and 7.94 µM (active)
CCOC(=O)c1ncn2c1CN(C)C(=O)c1cc(F)ccc1-2 | inactive | inactive | inactive | inactive | inactive | 20.9 µM (active) | 3.72 µM (active) |  |  |  |  | 10.7% (inactive) and 8.93% (inactive) | inactive |  | 
CCOC(=O)C1=C(N)Oc2ccc(Br)cc2C1C(C#N)C(=O)OCC (centres undefined) | inactive | 13.2 µM (active) and inactive | 8.33 µM (active) and 11.6 µM (active) | inactive | inactive |  | inactive | inactive | inactive |  |  | -2.87% (inactive) | inactive |  | 
CCn1cc(C(=O)O)c(=O)c2cc(F)c(N3CCNCC3)cc21 | inactive | inactive | inactive | inactive | inactive |  |  |  |  |  |  | -6.7% (inactive) and -21.8% (inactive) | inactive |  | 
Cn1ccc2cc3c(cc21)CCN3C(=O)Nc1cccnc1 | inactive | inactive | inactive | inactive | inactive | inactive |  |  |  |  |  | -12.5% (inactive) and 11.5% (inactive) | inactive |  | 
C#CCN[C@@H]1CCc2ccccc21 | inactive | inactive | inactive | inactive | inactive |  | inactive | inactive | inactive |  | inactive | 3.89% (inactive) and -12.7% (inactive) | inactive | inactive | 
COc1cc2ncnc(Nc3cc(Br)c(O)c(Br)c3)c2cc1OC | inactive | 11.8 µM (active) and 11.6 µM (active) | 13.2 µM (active) and 9.2 µM (active) | inactive | inactive | inactive |  | inactive | inactive | inactive |  |  | inactive | inactive | 
NC(=O)OCC(COC(N)=O)c1ccccc1 | inactive | inactive | inactive | inactive | inactive |  | inactive | inactive | inactive | inactive | inactive | 2.38% (inactive) and -8.33% (inactive) | inactive |  | 
CC[C@H](NC(C)C)[C@H](O)c1ccc(O)c2[nH]c(=O)ccc12 | inactive | inactive and 525 nM (active) | inactive | inactive | inactive | inactive | inactive | inactive | inactive | inactive | inactive | 3.1% (inactive) and 13.3% (inactive) | inactive |  | 
OC[C@H]1O[C@@H](OCCc2ccc(O)cc2)[C@H](O)[C@@H](O)[C@H]1O | inactive | inactive | inactive | inactive | inactive | inactive | inactive |  | inactive |  | inactive | -16.3% (inactive) |  | inactive | 
NS(=O)(=O)c1cc2c(cc1Cl)NC(C(Cl)Cl)NS2(=O)=O (centres undefined) | inactive | inactive | inactive | inactive | inactive | inactive | inactive |  | inactive |  | inactive | 15.1% (inactive) and 11.4% (inactive) | inactive | inactive | 
Cc1ccc(C(=O)Nc2ccc(S(=O)(=O)O)c3cc(S(=O)(=O)O)cc(S(=O)(=O)O)c23)cc1NC(=O)c1cccc(NC(=O)Nc2cccc(C(=O)Nc3cc(C(=O)Nc4ccc(S(=O)(=O)O)c5cc(S(=O)(=O)O)cc(S(=O)(=O)O)c45)ccc3C)c2)c1 | inactive | inactive | inactive | inactive | 8.33 µM (active) |  |  |  |  |  |  | -19.9% (inactive) and 5.07% (inactive) | inactive |  | 
CCC[C@@H]1C[C@@H](C(=O)N[C@@H]([C@H]2O[C@H](SC)[C@H](O)[C@@H](O)[C@H]2O)[C@@H](C)O)N(C)C1 | inactive | inactive | inactive | inactive | inactive |  | inactive | inactive | inactive | inactive | inactive |  | inactive | inactive | 
Cc1cnc(CNC(=O)c2c(=O)c3ccc(N4CCCN(C)CC4)nc3n3c2sc2ccccc23)cn1 | inactive | 841 nM (active) | 1.68 µM (active) | inactive | inactive | inactive | inactive |  |  | 2.88 µM (active) |  |  |  | 10.2 µM (active) | 
Cc1cnc(Nc2ccc(N3CCN(C)CC3)cc2)nc1Nc1cccc(S(=O)(=O)NC(C)(C)C)c1 | inactive | 103 nM (active) | 0.206 µM (active) | 13.2 µM (active) |  | 14.8 µM (active) | 11.8 µM (active) | 7.43 µM (active) |  | 0.935 µM (active) | 1.32 µM (active) |  |  | 16.6 µM (active) | 12.6 µM (active)
